# Shiga toxin inh = inhibitors of Shiga toxin in Vero cells | Vero cells, Shiga toxin protein synthesis inhibition reporter | inhibition, % at 38.7 µM | actives 9.2% (n = 290,000); in the data active means inhibition mostly above about 28%, no sharp cut-off; inactive means mostly below about 43%; further: 0% is about no effect
# TbPYK inhibitor = blocks Trypanosoma brucei pyruvate kinase | TbPYK enzyme, Kinase-Glo Plus ATP luminescence, 45 min | Potency, µM (series often up to 76.8 µM), inactives show at the highest dose activity, negative = inhibition, hits mostly inhibitors | actives 0.12% (n = 410,000); further: potency means the concentration at half of the fitted maximal effect; on the % scale 0 is the no-effect control and ±100 the full control effect; nearly all actives have a fitted effect of over 50% in size
#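 TbPYK + substrate in 50 mM TEA pH 7.2, 100 mM KCl, 10 mM MgCl2, 0.05% BSA, 0.01% Tween-20; cpd pinned; ADP 130 uM final; 45 min RT; Kinase-Glo Plus 10 min; luminescence endpoint.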
# FBPA Giardia inh = inhibitors of Giardia lamblia fructose-1,6-bisphosphate aldolase. AID 2451. actives 0.71% (n = 290,000). purified Giardia FBPA. A8B2U2. Potency, µM (doses to about 59.6 µM), without a hit: top-dose activity, negative = inhibition, actives largely listed as inhibitors; further: potency means the concentration at half of the fitted maximal effect; on the % scale 0 is the no-effect control and ±100 the full control effect; nearly all actives have a fitted effect of over 55% in size
# Target sequence (A8B2U2 whole entry, looked up): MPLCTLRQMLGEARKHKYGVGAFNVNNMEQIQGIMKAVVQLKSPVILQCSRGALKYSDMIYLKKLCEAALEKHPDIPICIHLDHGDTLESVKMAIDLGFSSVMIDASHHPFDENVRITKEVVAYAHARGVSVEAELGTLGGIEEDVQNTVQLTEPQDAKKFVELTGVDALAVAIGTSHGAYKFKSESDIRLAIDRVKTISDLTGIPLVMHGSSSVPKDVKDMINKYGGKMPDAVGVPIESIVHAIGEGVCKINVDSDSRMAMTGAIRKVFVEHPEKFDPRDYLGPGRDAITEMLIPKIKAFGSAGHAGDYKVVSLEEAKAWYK
#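 40 nM FBPA preincubated 10 min at RT with compound (up to 57.5 uM final), then substrate plus GAPDH/TPI/NAD/arsenate coupling and diaphorase/resazurin added. Fluorescence read after 20 min at RT, 525/598 nm.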
# LmPK inhibitor = LmPK (Leishmania mexicana) enzyme inhibition; Q27686; purified LmPK, Kinase-Glo ATP luminescence, 1 h; Potency, µM (series often up to 57.5 µM), for inactives: top-dose activity change, negative = inhibition, actives largely listed as inhibitors; actives 0.37% (n = 290,000); AID 1721; further: potency means the concentration at half of the fitted maximal effect; on the % scale 0 is the no-effect control and ±100 the full control effect
#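 Pyruvate kinase activity monitored as ATP production (luciferase luminescence). Conditions: 0.1 nM enzyme, 0.5 mM PEP, 0.1 mM ADP, 1 h, RT; normalized against uninhibited and no-enzyme wells.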
# Cycloheximide cs = affects cycloheximide protein synthesis inhibition readout, counter-screen | cell reporter, cycloheximide protein synthesis inhibition counterscreen | max response, % | actives 12% (n = 300,000) | AID 2314; in the data active means max response mostly above about 13%, no sharp cut-off; inactive means mostly below about 14%; further: read at 38.3 µM for the half of the compounds with a filed dose; 0% is about no effect
# RE007 growth inh = less growth of the S. pombe RE007 Vpr strain. AID 651644. actives 0.21% (n = 360,000). S. pombe RE007 Vpr strain, BacTiter-Glo ATP luminescence, 24 h. Potency, µM (top dose mostly 92.2 µM), inactives show at the highest dose activity change, negative = less growth, usual class: inhibitors; active means well fitted falling curve with a large enough effect; inconclusive means small, poorly fitted or top-dose-only effect; inactive means no such curve, though single readings can be large or run the other way; further: potency means the concentration at half of the fitted maximal effect; on the % scale 0 is the no-effect control and ±100 the full control effect; nearly all actives have a fitted effect of over 50% in size
#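 Fission yeast strain RE007, carrying one chromosomally integrated HIV-1 vpr copy, was seeded at OD 0.01 in PMG+AL medium with 23 nL pinned compound. After 24 h at 30 °C and 99% humidity, viability was read by BacTiter-Glo luminescence.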
# The depositor's hits bear a star; u = inconclusive; x = not tested or not shown; [ ] = another dose, or the depositor's remark. The sample as a whole holds a higher share of hits than the screen did. Unless noted, the call rests on the fitted dose curve; in most records, active means well fitted curve in the direction sought with a large enough effect; inconclusive means small, poorly fitted or top-dose-only effect, or another doubt; inactive means no such curve, though single readings can be large; an effect the other way counts as inactive or inconclusive.
SMILES,Shiga toxin inh,TbPYK inhibitor,FBPA Giardia inh,LmPK inhibitor,Cycloheximide cs,RE007 growth inh
CS(=O)(=O)N1N=C(c2cccs2)CC1c1ccccc1 (stereo not drawn),9.7,1.1%,-0.3%,-3.7%,12.9*,-3.5%
CCOC(=O)CSc1nc(C)cc(C)c1C#N,-12.4,u,-4.5%,6.2%,-1.0,-0.8%
C=CCN=C1N[C@@H](c2cccc(C(F)(F)F)c2)C(C(=O)OC)=C(C)N1CC,12.9,-10.7%,15.8µM*,-7.5%,-3.1,-12.2%
COc1ccc(OC)c(-c2nnc(SCC(=O)N3CCOCC3)o2)c1,-10.5,-4.5%,-2.0%,-0.3%,2.4,-4.5%
CCCCN=Cc1c(C)[nH]n(-c2ccccc2)c1=S,33.7,7.94µM*,u,u,25.3*,1.2%
O=[N+]([O-])c1cccc2ccc(/C=C/c3cccc(Br)c3)nc12,70.5*,15.7%,-5.3%,0.0%,42.0*,-17.2%
Nc1ccc(N2CCOCC2)cc1C(F)(F)F,-33.7,0.8%,-5.7%,-1.1%,-3.0,-15.2%
Cc1ccc(NC(=O)CCC(=O)c2cccs2)c(O)c1,74.3*,2.4%,3.3%,-1.2%,65.7*,-19.0%
Cc1ccccc1CS(=O)(=O)Cc1ccc(C(=O)NCCc2ccccc2)o1,12.2,0.0%,24.7%,1.1%,22.5*,1.6%
Cc1nc(Cc2nnc(SCC(=O)N3c4ccccc4NC(=O)C3(C)C)o2)cs1,x,-0.7%,x,x,x,11.4%
Clc1ccccc1Cn1nnc(-c2ccccc2)n1,105.0*,-2.7%,5.3%,2.1%,52.6*,3.2%
COc1ccc(NC(=O)N2CCN(C(=O)Nc3ccc(OC)cc3)CC2)cc1,0.5,5.2%,3.0%,4.7%,-2.6,10.2%
Cc1c(C)n(CCc2ccccc2)c2ncnc(NN)c12,25.0,-7.3%,0.9%,-3.6%,16.4*,-16.1%
COc1ccc(OCC(=O)NCCC2=CCCCC2)c([N+](=O)[O-])c1,-5.3,-15.0%,-10.8%,4.3%,5.5,9.6%
CC(C)c1ccc(NC(=S)NN2CCN(C)CC2)cc1,18.4,-1.7%,-0.1%,-1.6%,1.2,6.5%
Cc1cccc(NC(=S)NC(=O)CCc2ccccc2)c1C,22.2,-6.1%,-2.8%,7.2%,18.2*,-16.0%
COc1ccccc1C(=O)Nc1ccc2c(c1)CN(C(=O)CSC)CC2,27.0,4.0%,1.4%,0.7%,8.6,3.8%
O=C(Nc1ccc2c(c1)OCCO2)N1CCN(c2ccc(F)cc2)CC1,34.9*,-15.4%,18.8%,-0.4%,38.2*,18.2%
C/C(=N/NC(=O)CNC(=O)CCc1ccccc1)c1ccc(Cl)cc1,19.6,-4.7%,3.0%,0.0%,7.1*,-2.8%
Oc1ccc2c(c1)oc1cc(O)ccc12,63.3*,-3.0%,8.3%,2.3%,45.5*,15.9%
Cc1ccc(Nc2nc3ccccc3c3nnc(C)n23)c(C)c1,x,-0.4%[15.4 µM],x,x,x,x
CCOc1ccc(OCC)c(NC(=O)CCc2nc3cccnc3n2Cc2cccs2)c1,x,-6.9%,x,x,x,x
COc1cc(/C=C2/SC(=S)N(CCC(=O)Nc3cccnc3)C2=O)cc(OC)c1OC,x,-2.6%,x,x,x,0.5%
NNC(=O)C=C1CCN(c2ncc(C(F)(F)F)cc2Cl)CC1,6.6,-1.8%,-4.7%,0.2%,18.3*,-8.8%
Cc1cccc(-c2ncc(S(=O)(=O)C(C)(C)C)c(N)n2)c1,29.7,-3.2%,9.9%,1.3%,11.3*,8.1%
CC(C)NC(=O)C1(C)CN(S(C)(=O)=O)CC(=O)N1CCCN1CCOCC1 (stereo not drawn),x,x,x,x,x,-6.0%
COc1ccccc1N1CCN(C(CNC(=O)C(=O)NCc2ccc(F)cc2)c2cccnc2)CC1 (stereo not drawn),x,5.0%,x,x,x,x
CCN1CCN(C2=C(NS(=O)(=O)c3ccc(NC(C)=O)cc3)C(=O)c3ccccc3C2=O)CC1,-2.4,-6.7%,x,-7.7%,21.8,-17.3%
Cc1cc(C)n(Cc2cccc(C(=O)N/N=C/c3cccnc3)c2)n1,-3.8,-6.2%,-1.0%,-4.6%,10.0*,0.1%

# Source: PubChem (National Center for Advancing Translational Sciences (NCATS))
